{
  "source": "PubChem BioAssay (NCATS)",
  "note": "Inconclusive results are not listed. Entries that show only a call come without a potency. Active and inactive are the calls of the source. Calls come from the whole dose curve; as a rule, active = well fitted inhibition curve with a large enough effect; inconclusive = small, poorly fitted or top-dose-only effect; inactive = no such curve, though single readings can be large or run the other way.",
  "data": [
    {"test_system": "Zika virus NS2B-NS3 protease (linked construct)", "assay": "Primary screen NINDS Rhodamine qHTS for Zika virus inhibitors (AID 1347160); note: nearly all actives have a fitted effect of over 55% in size; note: potency is the fitted concentration of half-maximal effect", "conditions": "purified NS2B-NS3 protease, Rhodamine110 substrate fluorescence; series mostly up to 57.1 µM", "excerpt": "Avindra Nath, Ph.D., National Institute of Neurological Disorders and Stroke (NINDS), Bethesda, MD\nRadhakrishnan Padmanabhan, Ph.D., Georgetown University (GU), Washington D.C.\nZika Virus causes congenital defects, including microcephaly and is associated with Guillain-Barre syndrome, eningoencephalitis and myelitis in infected adult. […] Using a target-based approach, we hope to establish a screening paradigm to uncover novel, cell-active NS2B-NS3 protease (Zika Virus) specific inhibitors from NCATS' collection of small molecules using qHTS.\nFour assay panel was created to identify potential Zika Virus inhibitors. Namely, (1) GU unlinked NS2B-NS3 AMC tagged protease qHTS, (2) GU unlinked NS2B-NS3 Rhodamine tagged protease qHTS, (3) NINDS linked NS2B-NS3 AMC tagged protease qHTS, (4) NINDS linked NS2B-NS3 Rhodamine tagged protease qHTS. Active compounds were re-acquired and re-screened to confirm inhibition. Inhibitors were further screened against various confirmatory and counterscreens in dose response format.\nEarly Translation Branch (ETB)\nNational Center for Advancing Translational Sciences (NCATS), Rockville, MD\nNational Institute of Health (NIH), Bethesda, Maryland\nFor the linked assay, Nath lab (NINDS) provided the purified linked NS2B-NS3 protease which is consists of hydrophilic domain of NS2B linked to the NS3 protease domain by a flexible (-[…]-) linker. Control compound aprotinin is obtained from Thermo Scientific (#78432; Waltham, Massachusetts). Rhodamine110 substrate ([N-Cbz]-Nle-Lys-Arg-Arg-Rhod110-Arg-Arg-Lys-Nle-[N-Cbz]) was purchased from either Genscript or Bachem.\n1536-well Protease (Rhodamine110 Substrate) Assay:\nBriefly, 3 microL of enzyme (25 nM final concentration), in assay buffer (10 mM Tris-HCl pH 8.0 with 0.01% Tween 20) were dispensed into a 1,536-well solid-bottom black plate (Greiner Bio One, Monroe, NC). Twenty-three nL of compounds (final concentration range 7.28 nM to 114 microM) or control Aprotinin (final concentration range 3.47 nM to 114 microM) were transferred via Wako Pin-tool (Wako Automation, Richmond, VA). Samples were incubated (room temperature, protected from light) for 15 minutes followed by a 1 microL Rhodamine110 substrate addition (1.5 microM final concentration). Plates were then immediately read on a ViewLux High-throughput CCD imager (PerkinElmer, Waltham, MA) equipped with FITC fluorescence optics (480(20) nm excitation, 540(25) nm emission), then incubated (room temperature, protected from light) for 15 minutes (~15% conversion). The change in fluorescence intensity over the 15-minute reaction period was normalized against no-inhibitor and no-enzyme controls and the resulting percent inhibition data were fitted to a 4-parameter Hill equation. Aprotinin was used as intraplate control.", "values": [
      {"compound": "CC1CC(OC(=O)C(O)c2ccccc2)CC(C)(C)C1", "note": "(configuration not stated)", "Potency": "inactive"},
      {"compound": "O=C(O)Cc1cc(I)c(Oc2ccc(O)c(I)c2)c(I)c1", "Potency": "3.16 µM (active)"},
      {"compound": "CC(=O)Nc1ccc(NC(=S)NC(=O)c2ccc(C(C)(C)C)cc2)cc1", "Potency": "inactive"},
      {"compound": "C[C@H]1O[C@@H](O[C@H]2[C@@H](O)C[C@H](O[C@H]3[C@@H](O)C[C@H](O[C@H]4CC[C@@]5(C)[C@H](CC[C@@H]6[C@@H]5C[C@@H](O)[C@]5(C)[C@@H](C7=CC(=O)OC7)CC[C@]65O)C4)O[C@@H]3C)O[C@@H]2C)C[C@H](O)[C@@H]1O", "Potency": "inactive"},
      {"compound": "C[C@]12CC[C@@H]3c4ccc(OC(=O)c5ccccc5)cc4CC[C@H]3[C@@H]1CC[C@@H]2O", "Potency": "inactive"},
      {"compound": "C=C1CC[C@H](O)CC1=C/C=C1\\CCC[C@]2(C)[C@@H]([C@H](C)/C=C/[C@H](C)C(C)C)CC[C@@H]12", "Potency": "12.6 µM (active)"},
      {"compound": "C/C(=C\\C(=O)OCCCCCCCCC(=O)O)C[C@@H]1OC[C@H](C[C@@H]2O[C@H]2[C@@H](C)[C@H](C)O)[C@@H](O)[C@H]1O", "Potency": "inactive"},
      {"compound": "CO[C@H]1C[C@@H]2CC[C@@H](C)[C@@](O)(O2)C(=O)C(=O)N2CCCC[C@H]2C(=O)O[C@H]([C@H](C)C[C@@H]2CC[C@@H](OC(=O)C(C)(CO)CO)[C@H](OC)C2)CC(=O)[C@H](C)/C=C(\\C)[C@@H](O)[C@@H](OC)C(=O)[C@H](C)C[C@H](C)/C=C/C=C/C=C/1C", "Potency": "inactive"},
      {"compound": "CCN(CC)CCOCCOC(=O)C(CC)(CC)c1ccccc1", "Potency": "inactive"},
      {"compound": "CC(C)(C)c1ccc(CN2CCN(C(c3ccccc3)c3ccc(Cl)cc3)CC2)cc1", "note": "(configuration not stated)", "Potency": "inactive"},
      {"compound": "C=C1[C@H](CO)[C@@H](O)C[C@@H]1n1cnc2c(=O)[nH]c(N)nc21", "Potency": "inactive"},
      {"compound": "COc1ccc(C[C@H](C)NC[C@@H](O)c2ccc(O)c(NC=O)c2)cc1", "Potency": "inactive"}
    ]}
  ]
}
